Laboratory results from PubChem BioAssay.

test: blockers of RIG-like receptor reporter activation – cell-based, Sendai virus stimulus, luciferase, 10K MLSCN set, TLR/RLR signaling modifier project, primary screen (AID 602276); conditions: HEK293 RL24 IRF3 luciferase reporter, at 10 µM, stronger effect = higher value;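 active = inhibition at or above 50% at 10 µM; inactive = inhibition below 50%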;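 also: firefly luciferase from ISG56 promoter only with Renilla not read in this screen; 0% = Sendai virus plus DMSO and 100% = medium plus DMSO without virus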

inhibition, inactive:
O=C(CCn1c(=O)sc2ccccc21)NC1=NCCS1 -9.67%
Cc1ccc(C(C)C)c(OCCCN2CC(C)OC(C)C2)c1 (configuration not stated) 8.84%
O=C1NC(c2ccccc2)(C(F)(F)F)SC2=NCCCN12 (configuration not stated) -6.22%
O=C(CP(=O)(CO)CO)c1ccc(Cl)cc1 3.99%
CC(C)[N+]1(C)[C@@H]2CC[C@H]1CC(OC(=O)C(CO)c1ccccc1)C2 (some centres not stated) -5.72%
CCC(=O)N1CCc2cc(Br)cc(S(=O)(=O)CCC(=O)NCC3CCCO3)c21 (configuration not stated) 11.2%
COc1cc(OC)cc(-c2nc3nc(C)c(CCC(=O)O)c(C)n3n2)c1 21.9%
CCOC(=O)C(CC)(CCC(=O)O)c1csc(N)n1 (configuration not stated) 13.6%
O=C1CC(=O)N(Cc2cccs2)C(=O)N1 1.08%
COc1cccc(-c2cc3nc4c(c(N5CCC6(CC5)OCCO6)n3n2)CCCC4)c1 -10.9%
Nc1nc(C(=O)N2CCOCC2)nn1S(=O)(=O)c1ccc(Cl)cc1 11%
O=C(Nc1ccc2c(c1)OCO2)C1CCCN1C(=O)Nc1ccccc1F (configuration not stated) 16.1%
CCOc1cccc(OCCOCCN2CCCC2)c1 14.6%
COc1cccc(C(=O)Nc2cnc(NC(=O)c3ccco3)cc2C)c1 5.68%
CC(C)(C)c1cc(C(=O)O)nn1-c1ccccc1 15.1%
COc1ccccc1OCCn1c(=O)sc2ccccc21 1.53%
COC(=O)c1c(C(=O)OC)n(CCCN)c2ccc(C)cc12 20.6%
